Laboratory results reported in PubChem BioAssay (EPA / NIEHS).
The source made the active and inactive calls. The calls were made as follows: active = hit-call score of the fitted dose curve at least 0.9, where 1 is the maximum; inactive = score below 0.9.

What was measured:
[1] = ATG_CRE_CIS: Attagene CIS-FACTORIAL HepG2 Assay for human cAMP Responsive Element (CRE) binding protein 3 (AID 2282926); settings: HepG2 CRE cis-reporter, Attagene multiplexed mRNA; actives raise or lower the signal
Outline: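 Cells carrying cis-regulated reporter constructs respond through their own endogenous factors. After 24 h treatment, RNA is reverse-transcribed, amplified, labelled and sized by capillary electrophoresis; up- and down-regulation are both scored against vehicle.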

[2] = molecular target: CCAAT/enhancer-binding protein beta (Homo sapiens) (UniProt P17676); assay: ATG_C_EBP_CIS: Attagene CIS-FACTORIAL HepG2 Assay for human CCAAT/Enhancer Binding Protein (C/EBP) beta (AID 2282927); settings: HepG2 Attagene cis-factorial transcription factor reporter; actives raise or lower the signal
Sequence of CCAAT/enhancer-binding protein beta (Homo sapiens) (P17676 whole entry, looked up, the tested form may be a part): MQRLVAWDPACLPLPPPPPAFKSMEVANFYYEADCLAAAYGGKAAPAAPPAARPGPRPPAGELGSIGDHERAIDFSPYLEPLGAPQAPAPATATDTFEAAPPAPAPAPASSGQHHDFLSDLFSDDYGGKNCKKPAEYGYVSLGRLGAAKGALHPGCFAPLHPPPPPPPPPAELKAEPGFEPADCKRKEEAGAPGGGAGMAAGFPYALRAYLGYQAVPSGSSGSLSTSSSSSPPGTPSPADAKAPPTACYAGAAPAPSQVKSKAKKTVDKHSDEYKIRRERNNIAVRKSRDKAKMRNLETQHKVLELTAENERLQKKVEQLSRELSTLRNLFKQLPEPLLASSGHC
Outline: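 Endogenous C/EBPb-driven reporter transcripts measured in transfected human HepG2 cells at 24 h via RT-PCR and capillary electrophoresis of labelled fragments. Activity fitted in both directions relative to DMSO baseline.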

[3] = ATG_CMV_CIS: Attagene CIS-FACTORIAL HepG2 Assay for human CMV (Internal Marker) (AID 2282928); settings: HepG2 CMV promoter reporter, transcription factor profiling; actives raise or lower the signal;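 also: endpoint acts as a background internal control marker rather than a target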
Outline: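 24 h chemical treatment, HepG2 with transient multi-reporter transfection; RNA → oligo(dT) RT → PCR → 6-FAM extension → HpaI digest → CE fluorescence. Bidirectional fit, DMSO negative control.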

[4] = ATG_DR4_LXR_CIS: Attagene CIS-FACTORIAL HepG2 Assay for human Liver X Receptor (LXR), DR4 submotif (AID 2282929); settings: HepG2 Attagene DR4 cis-reporter, mRNA transcription; actives raise or lower the signal
Outline: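 DR4 cis-reporter in HepG2, 24 h exposure. Detection: RT-PCR, 6-FAM labelling, CE fragment analysis. Endpoint fitted bidirectionally, DMSO = baseline.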

[5] = molecular target: Aryl hydrocarbon receptor (Homo sapiens) (UniProt P35869); assay: ATG_Ahr_CIS: Attagene CIS-FACTORIAL HepG2 Assay for human Aryl Hydrocarbon Receptor (Ahr) (AID 2282930); settings: HepG2 AhR cis-factorial reporter transcription; actives raise or lower the signal
Sequence of Aryl hydrocarbon receptor (Homo sapiens) (P35869 whole entry, looked up): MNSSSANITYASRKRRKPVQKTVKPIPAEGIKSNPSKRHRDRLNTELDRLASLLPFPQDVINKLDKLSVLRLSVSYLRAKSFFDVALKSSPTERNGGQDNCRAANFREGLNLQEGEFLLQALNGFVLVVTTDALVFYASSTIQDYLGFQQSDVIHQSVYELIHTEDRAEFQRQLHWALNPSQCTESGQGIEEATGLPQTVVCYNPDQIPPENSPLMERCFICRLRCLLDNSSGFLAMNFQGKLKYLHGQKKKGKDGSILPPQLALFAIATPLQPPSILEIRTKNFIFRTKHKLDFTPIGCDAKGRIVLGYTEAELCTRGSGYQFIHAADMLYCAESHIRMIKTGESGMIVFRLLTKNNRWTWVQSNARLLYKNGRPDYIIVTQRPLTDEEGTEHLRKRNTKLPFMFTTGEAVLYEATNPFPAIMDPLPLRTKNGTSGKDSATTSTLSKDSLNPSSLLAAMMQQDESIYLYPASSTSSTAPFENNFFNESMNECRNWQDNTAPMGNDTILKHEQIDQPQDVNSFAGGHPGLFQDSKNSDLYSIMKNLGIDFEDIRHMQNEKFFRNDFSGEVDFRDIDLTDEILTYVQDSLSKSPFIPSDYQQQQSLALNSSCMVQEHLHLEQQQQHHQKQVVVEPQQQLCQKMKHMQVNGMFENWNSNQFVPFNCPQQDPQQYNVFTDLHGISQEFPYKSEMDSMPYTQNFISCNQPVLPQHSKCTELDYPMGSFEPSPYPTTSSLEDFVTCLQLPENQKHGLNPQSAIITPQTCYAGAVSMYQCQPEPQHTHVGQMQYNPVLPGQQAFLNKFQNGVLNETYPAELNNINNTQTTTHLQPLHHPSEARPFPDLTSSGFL
Outline: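 Reporter mRNA levels, quantified by RT-PCR and fluorescent capillary electrophoresis, reflect endogenous AhR transcriptional activity in HepG2 cells carrying transfected cis-promoter reporter constructs. Readout at 24 h post-dose; gain or loss fitted against DMSO baseline.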

[6] = ATG_AP_2_CIS: Attagene CIS-FACTORIAL HepG2 Assay for human Activator Protein 2 (AP-2) (AID 2282932); settings: HepG2 AP-2 cis-reporter, Attagene transcription factor profiling; actives raise or lower the signal
Outline: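 Transiently transfected HepG2 cells are exposed to chemical for 24 h. Reporter transcripts are then measured as fluorescence following RT-PCR and capillary separation, and gain- or loss-of-signal is fitted relative to DMSO.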

[7] = ATG_BRE_CIS: Attagene CIS-FACTORIAL HepG2 Assay for human Bone Morphogenetic Protein (BMP) Response Element (BRE) (AID 2282933); settings: HepG2 BMP response element reporter, Attagene transcription factor profiling; actives raise or lower the signal
Outline: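 Transient MRTU transfection of human HepG2 liver cells; 24 h compound treatment; total RNA isolated, reverse-transcribed, PCR-amplified, 6-FAM labelled, HpaI-cut, capillary electrophoresis. DMSO = negative control/baseline, bidirectional fit.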

[8] = molecular target: Retinoic acid receptor alpha (Homo sapiens) (UniProt P10276); assay: ATG_DR5_RAR_CIS: Attagene CIS-FACTORIAL HepG2 Assay for human Retinoic Acid Receptor Alpha (RARE), DR5 submotif (AID 2282934); settings: HepG2 Attagene cis-factorial RARE DR5 reporter, mRNA; actives raise or lower the signal
Sequence of Retinoic acid receptor alpha (Homo sapiens) (P10276 whole entry, looked up): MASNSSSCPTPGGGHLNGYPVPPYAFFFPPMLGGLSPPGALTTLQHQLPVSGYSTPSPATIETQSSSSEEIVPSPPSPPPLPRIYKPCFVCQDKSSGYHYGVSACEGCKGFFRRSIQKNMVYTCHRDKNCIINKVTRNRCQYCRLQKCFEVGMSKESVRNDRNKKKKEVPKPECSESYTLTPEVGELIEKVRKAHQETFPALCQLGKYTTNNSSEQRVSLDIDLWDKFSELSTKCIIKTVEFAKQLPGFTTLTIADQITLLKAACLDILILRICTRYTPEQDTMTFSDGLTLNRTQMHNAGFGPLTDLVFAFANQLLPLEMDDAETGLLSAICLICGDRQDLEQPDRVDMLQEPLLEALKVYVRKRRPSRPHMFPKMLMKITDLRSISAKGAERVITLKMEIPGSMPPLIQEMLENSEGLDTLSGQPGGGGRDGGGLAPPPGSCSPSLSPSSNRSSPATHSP
Outline: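 Reporter transcripts from a DR5-regulated unit, measured via RT-PCR plus capillary electrophoresis, reflect endogenous RAR activity in transiently transfected human HepG2 liver cells. Exposure lasted 24 h; gain or loss of signal scored against DMSO.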

[9] = molecular target: Transcription factor E2F1 (Homo sapiens) (UniProt Q01094); assay: ATG_E2F_CIS: Attagene CIS-FACTORIAL HepG2 Assay for human E2F Transcription Factor 1 (AID 2282935); settings: HepG2 Attagene cis-reporter, E2F reporter RNA transcripts; actives raise or lower the signal
Sequence of Transcription factor E2F1 (Homo sapiens) (Q01094 whole entry, looked up): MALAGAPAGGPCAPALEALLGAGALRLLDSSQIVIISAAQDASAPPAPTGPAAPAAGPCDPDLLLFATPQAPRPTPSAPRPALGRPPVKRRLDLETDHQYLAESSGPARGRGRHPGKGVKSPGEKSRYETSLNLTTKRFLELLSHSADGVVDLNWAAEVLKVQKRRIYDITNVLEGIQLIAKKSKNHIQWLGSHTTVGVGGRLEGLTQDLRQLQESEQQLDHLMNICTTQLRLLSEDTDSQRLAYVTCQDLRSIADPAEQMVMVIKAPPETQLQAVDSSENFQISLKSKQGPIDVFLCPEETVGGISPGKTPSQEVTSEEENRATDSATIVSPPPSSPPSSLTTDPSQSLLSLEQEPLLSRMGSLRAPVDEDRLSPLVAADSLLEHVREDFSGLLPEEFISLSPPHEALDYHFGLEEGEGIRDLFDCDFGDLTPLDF
Outline: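 Fluorescent RT-PCR products, digested with HpaI for 2 h at 37 C, are separated by capillary electrophoresis. Source RNA comes from transfected HepG2 cultures treated for 24 h.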

[10] = ATG_E_Box_CIS: Attagene CIS-FACTORIAL HepG2 Assay for human Enhancer Box (E-box) (AID 2282936); settings: HepG2 E-box cis-reporter transcription, actives raise or lower the signal
Outline: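 Fluorescent reporter fragments separated by capillary electrophoresis gave the signal; mRNA came from HepG2 cells transfected with cis-element reporters and treated 24 h. Curves fitted bidirectionally relative to DMSO controls.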

[11] = ATG_M_61_CIS: Attagene CIS-FACTORIAL HepG2 Assay for M61 Transcription Factor (Internal Marker) (AID 2282937); settings: HepG2 Attagene CIS-FACTORIAL M61 internal marker reporter; actives raise or lower the signal
Outline: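 Background-control endpoint: HepG2 cells with cis-regulated reporter constructs, 24 h exposure, reporter mRNA detected via fluorescent primer extension and capillary electrophoresis; values from bidirectional fitting with DMSO baseline.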

[12] = ATG_EGR_CIS: Attagene CIS-FACTORIAL HepG2 Assay for human Early Growth Response 1 (EGR1) (AID 2282938); settings: HepG2 Attagene CIS-FACTORIAL EGR reporter mRNA; actives raise or lower the signal
Outline: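 Endpoint derived by bidirectional fitting versus DMSO vehicle. Method: cis-promoter reporter units transfected into HepG2, 24 h dosing, RNA isolation, RT-PCR with 6-FAM primer extension and HpaI digestion, then capillary electrophoresis fluorescence detection.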

[13] = ATG_AP_1_CIS: Attagene CIS-FACTORIAL HepG2 Assay for human Activator Protein 1 (AP-1) (AID 2282931); settings: HepG2 Attagene cis-factorial AP-1 reporter mRNA; actives raise or lower the signal
Outline: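 Cis-regulated reporter units transiently expressed in HepG2 report endogenous transcription-factor activity. Signal: reporter mRNA at 24 h, via RT-PCR and fluorescent capillary electrophoresis. Endpoint derived by bidirectional fitting, DMSO as negative control.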

Measured: AC50

O=C(Cc1ccccc1)OCCc1ccccc1
inactive: [1] | [2] | [3] | [4] | [5] | [6] | [7] | [8] | [9] | [10] | [11] | [12]

CCOP(=O)(OCC)OC(=CCl)c1ccc(Cl)cc1Cl
inactive: [1] | [2] | [3] | [4] | [5] | [6] | [7] | [8] | [9] | [10] | [12]

NC(=O)CCl
inactive: [1] | [2] | [3] | [4] | [5] | [6] | [7] | [8] | [9] | [10] | [11] | [12]

O=C(NC(=O)c1c(F)cccc1F)Nc1cc(Cl)c(F)c(Cl)c1F
active: [4] 512 nM
inactive: [1] | [2] | [3] | [5] | [13] | [6] | [8] | [9] | [11] | [12]

CNC(=O)N(C)c1nc2ccccc2s1
active: [5] 1080 nM
inactive: [1] | [2] | [3] | [4] | [6] | [7] | [8] | [9] | [10] | [11] | [12]
